# Data published in the supplement of paper PMC6555819.
# Columns and labels:
# Assay in all cases: PBM binding z-score (relative to random genomic background probes); higher = stronger binding; sequences stand for … in GC…GCGATTGACAGCGTAGAATGAAGG
# [1] = tested on: FXR:RXRa (NR concentration 270 nM, RXRa partner concentration 90 nM)
# Method in brief: (§1)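 For binding z-scores, the reference was random background probes on custom Agilent 4×180K protein-binding microarrays. These arrays were incubated 1 h with ligand-free nuclear receptor dimers in PBS pH 7.4, 2% milk, 0.02% Triton X-100, 1 mM DTT, 0.2 mg/mL BSA and 0.4 mg/ml salmon testes DNA. Fluorescence was scanned after antibody detection of each partner (one per run) and regression-normalized.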
# [2] = tested on: LXRa:RXRa (NR concentration 270 nM, RXRa partner concentration 90 nM)
# Method in brief: as §1
# [3] = tested on: LXRa homodimer (NR concentration 270 nM)
# Method in brief: as §1
# [4] = tested on: LXRb:RXRa (NR concentration 270 nM, RXRa partner concentration 90 nM)
# Method in brief: as §1
# [5] = tested on: LXRb homodimer (NR concentration 270 nM)
# Method in brief: as §1
# [6] = tested on: PPARa:RXRa (NR concentration 270 nM, RXRa partner concentration 90 nM)
# Method in brief: as §1
# [7] = tested on: PPARg:RXRa (NR concentration 180 nM, RXRa partner concentration 90 nM)
# Method in brief: as §1
# [8] = tested on: PPARg:RXRa 270nM:90nM, anti-RXR (NR concentration 270 nM, RXRa partner concentration 90 nM)
# Method in brief: as §1
# [9] = tested on: PPARg:RXRa 30nM:10nM, anti-RXR (NR concentration 30 nM, RXRa partner concentration 10 nM)
# Method in brief: as §1
# [10] = tested on: PPARg:RXRa 90nM:30nM, anti-RXR (NR concentration 90 nM, RXRa partner concentration 30 nM)
# Method in brief: as §1
# [11] = tested on: PPARg:RXRa DBDmut IVT, anti-RXR (DBD mutation: RXRa K156A/R161A, NR concentration 270 nM, RXRa partner concentration 90 nM)
# Method in brief: as §1
# [12] = tested on: PPARg:RXRa IVT, anti-PPARg (NR concentration 270 nM, RXRa partner concentration 90 nM)
# Method in brief: as §1
# [13] = tested on: PPARg DBDmut:RXRa IVT, anti-PPARg (DBD mutation: PPARg1 K132A/R137A, NR concentration 270 nM, RXRa partner concentration 90 nM)
# Method in brief: as §1
# [14] = tested on: PPARg DBDmut IVT, anti-PPARg (DBD mutation: PPARg1 K132A/R137A, NR concentration 270 nM)
# Method in brief: as §1
# [15] = tested on: PPARg homodimer (NR concentration 180 nM)
# Method in brief: as §1
# [16] = tested on: PXR:RXRa (NR concentration 270 nM, RXRa partner concentration 90 nM)
# Method in brief: as §1
# [17] = tested on: PXR homodimer (NR concentration 270 nM)
# Method in brief: as §1
# [18] = tested on: RARa:RXR (NR concentration 270 nM, RXRa partner concentration 90 nM)
# Method in brief: as §1
# [19] = tested on: RARa homodimer (NR concentration 270 nM)
# Method in brief: as §1
# [20] = tested on: RARb:RXRa (NR concentration 270 nM, RXRa partner concentration 90 nM)
# Method in brief: as §1
Sequence,PBM binding z-score [1],PBM binding z-score [2],PBM binding z-score [3],PBM binding z-score [4],PBM binding z-score [5],PBM binding z-score [6],PBM binding z-score [7],PBM binding z-score [8],PBM binding z-score [9],PBM binding z-score [10],PBM binding z-score [11],PBM binding z-score [12],PBM binding z-score [13],PBM binding z-score [14],PBM binding z-score [15],PBM binding z-score [16],PBM binding z-score [17],PBM binding z-score [18],PBM binding z-score [19],PBM binding z-score [20]
TAGCGTAGGTCATGCGGGCCAGTATAGTGTCGGC,4.01,3.6,0.172,2.19,-0.449,3.68,1.98,2.43,0.234,1.45,0.799,2.08,0.502,-0.521,0.769,2.18,-0.691,2.98,-0.473,3.77
GGAACGAGGCCAAGTTGATAGCAGAGTTTGATGG,-0.211,-0.562,-0.768,-0.914,-0.878,0.0938,0.353,0.159,-0.422,-0.286,1.98,0.981,-1.22,-0.68,-0.613,-0.452,0.241,-0.778,-0.416,1.36
GCTAGTTGGTCTGTAAAAGGTCACACACCGGTCG,3.27,4.45,4.26,3.98,0.57,4.33,2.5,4.63,2.19,4.12,0.547,2.28,0.389,-0.363,4.38,4.79,1.16,5.54,1.67,3.87
TCATATAGCTAATACAGGTGAAAGTCGGCATCTA,0.322,0.835,0.0705,0.543,-0.0868,1.17,0.706,1.77,3.13,2.35,1.68,0.828,0.761,0.528,0.511,0.475,-0.0901,0.626,0.67,0.139
TCATATAGGTAATACAGTTGAAAGTCGGCATCTA,1.56,1.24,0.63,1.2,0.422,1.56,1.32,2.56,4.01,3.39,4.07,2.33,1.55,1.26,1.26,1.11,0.75,1.51,2.05,0.685
CCTAGCAGGCAAATCTGGGTCACTCAAGGCTTGA,0.679,1.35,-0.33,0.851,-0.654,3.07,2.26,2.58,0.128,1.8,4.27,5.25,-0.619,-1.06,0.358,0.746,-0.354,0.989,-0.416,1.16
ATAGGTAGGTTAAGGGTCATTCAGGTTGGTTCGC,5.35,5.02,3.31,4.83,2.47,5.86,9.73,8.69,8.35,9.51,3.71,5.35,3.33,1.88,4.75,5.63,3.61,6.1,3.3,3.83
CAGCTTAGGTCAGGGCCAGTATAGGAGGAACGTT,2.21,1.3,-0.0157,0.814,-0.56,2.17,0.606,0.732,-0.0225,0.447,1.28,0.782,-0.279,-1.2,1.34,0.726,0.0136,1.68,0.556,3.79
ATCGATAGGTCGAGGTGAGTATAGAGAAAGGGAA,0.48,0.636,-0.293,0.566,-0.118,2.02,0.873,0.711,0.245,0.369,-0.366,1.03,0.292,0.326,0.276,0.415,-0.0359,0.853,0.359,1.94
ATATGAAGGTTAAGGGTCATTCAGGTTGGTTCGC,5.91,5.46,3.32,4.85,1.14,5.8,8.33,7.73,5.9,8,2.29,4.44,1.32,1.46,3.39,5.84,2.27,6.97,1.13,4.19
ACTTACGTGTCAACGAGGTTATAGCACGCGTATA,0.812,1.03,0.113,1.02,0.0422,1.84,0.927,0.653,0.374,0.627,0.785,1.07,0.246,0.671,0.479,1.26,0.652,1.65,0.0685,1.2
TCTTGTAGATCAAGCAGGGTAAGAAAGCCTGAGT,0.561,-0.0537,-0.634,0.0919,-0.511,0.15,-0.37,1.08,2.34,1.6,1.7,0.481,-0.108,-0.000734,-0.854,0.136,-0.0302,0.246,-0.676,-0.148
GCTTACTGGTCAAAGGTTATAGCATGAATAGAAT,2.63,2.93,0.195,2.9,-0.146,4.95,8.22,7.6,6.04,7.95,1.14,3.37,1.09,1.11,0.856,3.18,0.438,4.53,0.553,2.54
